This is a sample that favours compounds with a hit; in the whole collection about 3.6% have one here.
Pf apPOL inh: Pf-apPOL DNA polymerase inhibition; Recombinant Pf-apPOL, molecular beacon fluorescence, 1.5 h; inhibition, % at 10 µM; 210,000 compounds, 0.25% hits; AID 1794808
mHTT-CaM PPI inh: inhibitors of human mutant huntingtin-calmodulin interaction. P42858. AlphaScreen His-mHTT/GST-CaM binding, luminescence. inhibition, % at 15 µM. 190,000 compounds, 3.6% hits. AID 1671202
Large screens that a line does not name were inactive. No stated cut-off is given here; in the data, active means inhibition above about 50%; inactive means the rest.

CCNC(=O)C1Cc2ccccc2N2CCN(c3cnccn3)CC12 (stereo not drawn)	none
CCc1ccc(C2=C(C)C(N3CCCN(C(C)=O)CC3)=NS2(=O)=O)cc1	none
CC(C)C(=O)Nc1cccc(NC(=O)c2cccs2)c1	none
COc1ccc(C2C(C(=O)Nc3ccc4c(c3)OCO4)CC(=O)N2c2ccc(OC)cc2)cc1 (stereo not drawn)	none
O=C(O)CCNC(=O)/C(=C\c1ccc2c(c1)OCO2)NC(=O)c1ccco1	none
CC(C)(C)c1cc(C2=C(N3CCOCC3)C(=O)c3ccccc3C2=O)cc(C(C)(C)C)c1O	mHTT-CaM PPI inh 86
Cc1ccc(NC(NC(=O)c2cccc([N+](=O)[O-])c2)C(Cl)(Cl)Cl)c(C)c1 (stereo not drawn)	mHTT-CaM PPI inh 62.0
CC1CCN(C(=O)c2ncoc2-c2ccccc2C(=O)N2CCCCC2)CC1	none
Cc1ccc(N2NC(=O)/C(=C\c3ccc(C)c([N+](=O)[O-])c3)C2=O)cc1Cl	mHTT-CaM PPI inh 62.0
Oc1c(I)cc(I)cc1C=Nc1ccccc1Cl	none (no result: mHTT-CaM PPI inh)
O=C(c1ccc([N+](=O)[O-])cc1)N1N=C(C(F)(F)F)CC1(O)c1ccncc1 (stereo not drawn)	none
Cc1nc2cc(N)ccc2s1	none
Cc1ccc(CN2CCc3nc(Nc4ccc5c(c4)OCCO5)ncc3C2)cc1	mHTT-CaM PPI inh 73
COc1ccc(OC)c(N2CCN(Cc3cccc(C)c3)C(C)C2=O)c1 (stereo not drawn)	mHTT-CaM PPI inh 62
COc1ccc(-c2csc(Nc3ccc(N(C)C)cc3)n2)cc1OC	mHTT-CaM PPI inh 97.4
Cc1cc(OCC(=O)N2CCCC2)c2c(C)c(Cc3ccccc3)c(=O)oc2c1	none
O=C(NC(c1ccccc1)c1ccccc1)c1ccccn1	none
CCn1cc(C(=O)O)c(=O)c2cc(F)c(N3CCN(S(=O)(=O)c4ccccc4)CC3)cc21	none
COc1cccc(S(=O)(=O)N2CCN(CC(F)(F)F)CC2)c1	none
O=C(c1noc2c1CCCC2)N1CCC2(CC1)OCCO2	none
Cc1cccc(S(=O)(=O)N2CCC(c3noc(-c4ccccc4C)n3)CC2)c1	none
O=C(NCCN1CCN(c2ccc(Cl)cc2)CC1)C(=O)Nc1ccc2c(c1)OCCO2	none
Cc1cccc(C2=NN(c3ccc(Br)cc3)[C@@H](C(=O)N3CCOC3=O)[C@@H]2c2ccc(Cl)cc2)c1	mHTT-CaM PPI inh 79.7
Cc1nn(C)c(C)c1NC(=O)C(C#N)=CN(C)C	none (no result: mHTT-CaM PPI inh)
Fc1ccc2c(c1)C(=NNC(=S)NCC1CCCO1)CCS2 (stereo not drawn)	none (no result: mHTT-CaM PPI inh)
Fc1ccc(C2CC(c3ccc(Cl)cc3)Nc3ncnn32)cc1 (stereo not drawn)	mHTT-CaM PPI inh 58.0
CC(CCC(=O)N=Nc1c(O)[nH]c2ccc(Cl)cc12)C1CCC2C3C(O)CC4CC(O)CCC4(C)C3CCC12C (stereo not drawn)	none
COc1ccc(-n2nc(C(=O)NCC(=O)Nc3ccc(F)cc3)c3ccccc3c2=O)c(OC)c1	mHTT-CaM PPI inh 88
C=C(C)C1CC=C(CNc2ccc(OC)c(OC)c2)CC1 (stereo not drawn)	mHTT-CaM PPI inh 86.1
COc1ccccc1CNc1nc(-c2ccccc2F)nc2ccccc12	none
CC1=NOC(=O)/C1=C/c1ccccc1OCc1ccc(Br)cc1	mHTT-CaM PPI inh 54
O=[N+]([O-])c1cc2nccnc2cc1Cl	none (no result: Pf apPOL inh)
CC(=O)Nc1nc(N)n(-c2ccccc2)n1	none
COc1cccc(CNS(=O)(=O)c2cc(Br)cc3c2N(C(=O)C2CC2)CC3)c1	none
COc1ccc(OC)c(CN2CCc3nc(N4CCN(c5ccccn5)CC4)ncc3C2)c1	mHTT-CaM PPI inh 50
COc1ccc2c(Cl)c(C(=O)Nc3cc(C)ccc3C)sc2c1Cl	none
COc1ccc(C2=N/C(=C\c3ccccc3[N+](=O)[O-])C(=O)O2)c(Cl)c1	Pf apPOL inh 77.1
Cc1ccc(-c2csc(/C(C#N)=C/c3ccco3)n2)cc1	Pf apPOL inh 53
COc1cc([N+](=O)[O-])cc2c1NC(C(C)C)C1CC=CC21 (stereo not drawn)	none
Cc1ccc(C(O)C#CC23CC4CC(CC(C4)C2)C3)o1 (stereo not drawn)	mHTT-CaM PPI inh 87.0
CCOC(CNC(=O)c1ccc2c(c1)ncn2-c1ccc(C)c(Cl)c1)OCC	none
Cc1ccc(C)c(NC(NC(=O)c2cc([N+](=O)[O-])cc([N+](=O)[O-])c2)C(Cl)(Cl)Cl)c1 (stereo not drawn)	mHTT-CaM PPI inh 70.0
COc1ccc(C(=O)NC(Nc2ccc(C)cc2C)C(Cl)(Cl)Cl)cc1 (stereo not drawn)	none
CCOC(=O)Oc1c(Cl)cc2oc(=O)sc2c1Cl	mHTT-CaM PPI inh 77
CC(=O)N1CCc2[nH]c3ccc(C(=O)NCCc4nc5ccccc5n4C)cc3c2C1	none
COc1ccc(-c2c(C)oc3cc(OC(=O)c4cccs4)ccc3c2=O)cc1OC	none
O=C(NCC1CCCO1)c1cnn2c(C(F)(F)F)cc(-c3ccc(Br)cc3)nc12 (stereo not drawn)	none
CCc1ccc(S(=O)(=O)Nc2ccc(O)cc2)cc1	none
COc1ccc(C2C3=C(CCCC3=O)NC3=C2C(=O)c2ccccc23)cc1 (stereo not drawn)	mHTT-CaM PPI inh 61.0
CN(C(=O)Cc1c[nH]c2ccccc12)C(C(=O)Nc1ccc2c(c1)OCO2)c1ccccc1 (stereo not drawn)	mHTT-CaM PPI inh 88
O=C1Nc2ccccc2S/C1=C\C(=O)N1CCN(c2ccc(F)cc2)CC1	none
O=[N+]([O-])c1ccc(/C=N/OCc2cccc(Br)c2)cc1	none
O=C1C(=Cc2cccc(Cl)c2)Oc2cc(O)ccc21	none
Cc1nc(-c2cccnc2)nc2c1CCC(=O)N2Cc1ccccn1	none
CCc1ccccc1NC(=O)COc1cc(C)nc(N2CCC(C)CC2)n1	none
CC(C)Cn1cc2c3c(cccc31)CN(C(=O)Cc1cccs1)CC2	mHTT-CaM PPI inh 63.9
O=C(Nc1ccccc1F)N1CCCC1c1nc(-c2cccc(Cl)c2)no1 (stereo not drawn)	none
CC(C)C(=O)Nc1cccnc1N1CCCC(C(=O)N2CCCC2)C1 (stereo not drawn)	none
CCc1ccc(-n2[nH]c3c(cnc4ccc(C(=O)N5CCCC5)cc43)c2=O)cc1	none
CCN(CC)CC#CC1(O)CCCCC1	none
O=C(Cc1csc(NC(=O)c2ccco2)n1)NCc1cccs1	none
Cc1ccc(-n2ccnc(NC(=O)c3ccccn3)c2=O)cc1C	mHTT-CaM PPI inh 89
COc1cc(/C=C2/SC(=Nc3ccccc3Cl)NC2=O)cc(OC)c1	none
CC1=NN(C(=O)c2cccc([N+](=O)[O-])c2)C(O)(c2ccc(Br)cc2)C1 (stereo not drawn)	mHTT-CaM PPI inh 66.0
Cc1ccc(Cl)cc1NC1=CC(=NS(=O)(=O)c2cccs2)c2ccccc2C1=O	mHTT-CaM PPI inh 79.0
COCCN(CCOC)S(=O)(=O)c1ccc(C(=O)N=c2sc3ccccc3n2C)cc1	none
Cc1ccc(C2C3CCCC=C3C(C#N)=C(N)C2(C#N)C#N)cc1 (stereo not drawn)	none
CCCc1cnc(N2CCCN(C(=S)Nc3cccnc3)CC2)nc1	none (no result: mHTT-CaM PPI inh)
CCCC(=O)Nc1c2c(nn1-c1ccccc1C)CS(=O)C2 (stereo not drawn)	none
CCOc1nnc(-c2ccc(C)cc2)c2ccccc12	none
O=C(NCc1ccc2c(c1)OCO2)C1CC(=O)N(CCc2c[nH]c3ccc(F)cc23)C1 (stereo not drawn)	none
O=C(NCC(O)(c1ccccc1)C(F)(F)F)c1ccsc1 (stereo not drawn)	none
COc1cccc(CN2CCc3nc(Nc4ccc(F)cc4)ncc3C2)c1OC	mHTT-CaM PPI inh 100.0
